Bioassay records deposited in PubChem BioAssay by several laboratories.
PAX8 reporter: inhibitors of PAX8-driven TPO luciferase reporter, primary screen, RMG-I cells, single concentration. SteadyGlo, 24 h. inhibition, % at 12.6 µM. actives 1.2% (n = 360,000). AID 652154, 2013;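 active means mean replicate inhibition at least 60% with every replicate also reaching 60%; inconclusive means only one of the two criteria is met; inactive means mean below 60% and not all replicates reaching 60%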;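 further: luciferase light reporting Pax8 driven TPO promoter activity; plate controls were median of neutral control wells for no effect and mitoxantrone controls for full effect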
TROY signal inh: inhibitors of TROY-driven NF-kB signaling, primary screen, Q293 LMP1-TROYcd cells, NF-kB luciferase, uHTS; actives 0.98% (n = 360,000); inhibition, % at 10 µM; Q293 LMP1-TROYcd NF-kB luciferase reporter, 4 h; AID 1347056, 2019;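 active means compounds whose plate-normalised and pattern-corrected inhibition of the luciferase reporter signal at the single screening dose is 50% or more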
LGR2 antag: inhibitors of bursicon-induced LGR2 CRE-luciferase signal, primary screen, cell-based, HEK293, CRE-luciferase reporter, bursicon stimulation. bursicon-stimulated, 4 h. inhibition, % at 9.99 µM. actives 0.35% (n = 380,000). AID 720647, 2013;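 active means drop in luminescence signal, shown as inhibition above about 50% in the replicate tests, limit read from the data, passing the limit was not always enough; inconclusive means probably only some replicates passing the limit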;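 further: agonist challenge used bursicon conditioned medium at about half maximal strength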
TWEAK-Fn14 inh: inhibitors of TWEAK-Fn14 signaling, primary screen, luciferase reporter cells, uHTS. TWEAK-stimulated Fn14 reporter cells, luciferase luminescence, 8 h. actives 2% (n = 360,000). AID 1159606, 2016. inhibition, % at 10 µM; in the data active means inhibition above about 50%
EWS-Fli block: EWS/Fli-driven NR0B1 reporter inhibitors, primary screen, A673 cells, NR0B1 luciferase, luminescence, MLPCN library | viability-normalised | inhibition, % at 12.6 µM | actives 0.67% (n = 350,000);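 active means mean inhibition of at least 50% after viability correction, with every replicate also passing that limit; inconclusive means mean reaches 50% but only one of two replicates passes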;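 further: firefly luciferase signal divided by Alamar Blue viability fluorescence both relative to DMSO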
* = called active by the depositor; ? = inconclusive; / = not tested or not shown. The list is not random: actives were taken first. Their share in the collection is about 2.8%.

SMILES | PAX8 reporter | TROY signal inh | LGR2 antag | TWEAK-Fn14 inh | EWS-Fli block
Cc1cc(C)nc(Nc2nc(C(N)Cc3ccc(F)cc3)cs2)n1 (stereo unspecified) | 84* | 1 | 3 | -37 | 27
C[C@H]1CN([C@@H](C)CO)S(=O)(=O)c2ccc(C#Cc3ccccc3)cc2O[C@H]1CN(C)C(=O)CN(C)C | / | / | 16 | / | 22
O=C(C[C@@H]1C[C@@H]2c3cc(NS(=O)(=O)c4ccc(F)cc4)ccc3O[C@@H]2[C@H](CO)O1)NC1CCCC1 | -8 | / | 13 | / | 7
OC[C@@H]1[C@@H](c2ccccc2)C2(CN(CCC(F)(F)F)C2)N1Cc1cccnc1 | 3 | / | -1 | / | -6
CCOc1ccc(NC(=O)Nc2cccc(C(=O)O)c2)cc1 | 99* | -53 | 105* | 23 | 91*
C[C@@H]1CCCCO[C@@H](CN(C)C(=O)Cc2ccccc2)[C@@H](C)CN([C@@H](C)CO)C(=O)c2cc(NC(=O)NC3CCCCC3)ccc2O1 | -16 | / | 16 | / | 6
Cc1ccc(-c2csc(Nc3ccccn3)n2)cc1 | -96 | 31 | 81* | 82* | 10
C[C@@H]1CN([C@H](C)CO)C(=O)c2cc(NC(=O)CCC(F)(F)F)ccc2O[C@@H](C)CCCCO[C@H]1CN(C)Cc1ccc(C(=O)O)cc1 | / | / | -19 | / | -2
COc1ccc(NC(=O)Nc2cccc3c2O[C@@H](CN(C)Cc2ccc(Cl)c(Cl)c2)[C@H](C)CN([C@H](C)CO)C3=O)cc1 | / | / | -2 | / | 1
NS(=O)(=O)c1ccc(CCN2C(=O)/C(=C\c3ccc(Cl)cc3)SC2=S)cc1 | 112* | -2 | 12 | -46 | /
N#C/C(=C(/O)COC(=O)CCC1CCCCC1)c1nc2ccccc2[nH]1 | 6 | -10 | / | 89* | /
Clc1ccc(OCc2cc(-c3ccccc3)no2)c(Cl)c1 | / | 50 | / | 62* | /
CCc1nnc(NS(=O)(=O)c2ccc(N/C=C\C(=O)c3ccc(F)cc3)cc2)s1 | -30 | 73* | -23 | 40 | 21
O=C(Nc1nc2cc3c(cc2s1)OCCO3)c1cccs1 | 43 | 61* | 76* | 89* | 31
S=C(Nc1ccccc1)Nc1ccc(Cl)cc1Cl | 6 | -14 | / | -36 | /
O=C(C1COc2ccccc2O1)N1CCN(Cc2ccc(Br)cc2F)CC1 (stereo unspecified) | 16 | 15 | 5 | 64* | 14
C=CC[C@H](CC(=O)N(CCO)Cc1ccccc1)C(=O)N[C@H](COC(=O)[C@@H](CC=C)Cc1ccc(F)cc1)C(C)(C)C | -1 | 18 | 15 | 25 | 10
COc1ccc(C(=O)n2cnc3ccccc32)cc1Br | 8 | -9 | -5 | 11 | 4
CN(C)c1ncnc2c1ncn2C1OC(CO)C(O)C1O (stereo unspecified) | / | -77 | / | -1 | /
Cc1ccc(-c2nc3cc(NC(=O)C(C)C)ccc3o2)cc1 | / | 53* | / | 61* | /
C[C@H](CO)N1C[C@H](C)[C@H](CN(C)S(=O)(=O)c2ccc(F)cc2)Oc2cc(C#Cc3ccncc3)ccc2S1(=O)=O | / | / | 12 | / | 12
CCN1C(=O)C(CC(=O)Nc2cccc(C(C)=O)c2)S/C1=N\c1ccccn1 (stereo unspecified) | 10 | -6 | 2 | 25 | 4
O=C(NCc1ccccc1)C1Cc2c(-c3cccc(F)c3)ccnc2O1 (stereo unspecified) | 55 | -2 | 10 | 15 | 67*
O=P(CCCCCCCCCP(=O)(c1ccccc1)c1ccccc1)(c1ccccc1)c1ccccc1 | 80* | 55* | / | 48 | /
COCC(C)Nc1ncnc2c1cnn2-c1ccc(Cl)cc1 (stereo unspecified) | / | 40 | / | 57* | /
SMILES | PAX8 reporter | TROY signal inh | LGR2 antag | TWEAK-Fn14 inh | EWS-Fli block
COc1cc(/C=N/NC(=O)c2cc(-c3c(C)nn(-c4ccccc4)c3C)n[nH]2)ccc1O | 69* | 10 | -30 | -44 | -30
COc1ccc(C2Nc3ccccc3C(=O)N2c2ccc(F)cc2)cc1CSc1ccccn1 (stereo unspecified) | 136* | -59 | -34 | -17 | -17
O=C(N/N=C/c1cc2c3c(c1O)CCCN3CCC2)c1ccccc1O | 62* | -23 | 7 | -14 | 11
CC(=O)OCC(=O)Nc1ccc(Cl)cc1Cl | / | / | 11 | 54* | /
C/C(CC(=O)Nc1ccccn1)=N\NC(=O)C(=O)Nc1cccc(C)c1 | / | -2 | / | 6 | /
O=C(Nc1ccccc1)NC1(c2cn(CC(=O)N3CCN(c4ccccc4)CC3)nn2)CCCCC1 | / | / | / | / | -14
C[C@@H]1CN([C@@H](C)CO)C(=O)c2cc(NC(=O)Nc3ccc(F)cc3)ccc2O[C@@H](C)CCCCO[C@H]1CN(C)Cc1ccc(Cl)c(Cl)c1 | 72* | / | 33 | / | 4
Cc1ccc2nc(-c3ccccc3)oc(=O)c2c1 | -25 | -13 | -11 | 108* | -26
COC(=O)c1ccc2nc(C(C)(C)C)c(Cc3ccc(OC)cc3C)n2c1 | -1 | 2 | 14 | -14 | 1
CC(C)CC#Cc1ccc2c(c1)O[C@@H](CN(C)C(=O)Cc1ccccn1)[C@@H](C)CN([C@H](C)CO)S2(=O)=O | / | / | -13 | / | 10
CN(C)CC(CCC(CN(C)C)C(O)(c1ccccc1)c1ccccc1)C(O)(c1ccccc1)c1ccccc1 (stereo unspecified) | 87* | / | 19 | / | 36
CSc1c(C#N)c(N)nc2sc(C(=O)c3ccccc3)c(N)c12 | 1 | 6 | -18 | -5 | 22
C[C@@H]1CN([C@@H](C)CO)C(=O)c2cc(-c3ccc(F)cc3)cnc2O[C@H]1CN(C)C(=O)c1ccccc1F | / | / | 11 | / | -5
C[C@@H]1CN([C@H](C)CO)C(=O)Cc2cc(N(C)C)ccc2O[C@H]1CN(C)Cc1ccc(Cl)c(Cl)c1 | 32 | / | 7 | / | -3
CCOC(=O)c1ccc(NC(=O)C2CCN(S(=O)(=O)c3ccccc3)CC2)cc1 | 9 | 18 | 7 | -1 | 0
C[C@H](CO)N1C[C@H](C)[C@H](CN(C)Cc2ccc(Cl)c(Cl)c2)Oc2ccc(NC(=O)CCCN(C)C)cc2C1=O | -9 | / | 10 | / | 70*
CCOC(=O)N1CCC(Nc2ncnc3c2cnn3-c2ccc(Cl)cc2)CC1 | / | 50* | -6 | 49 | -33
CC(=O)Nc1ccc(N/C=C/C(=O)c2ccco2)cc1 | / | -9 | / | -9 | /
Cc1noc(C)c1NC(=O)Nc1ccc2c(c1)C(=O)N([C@H](C)CO)C[C@@H](C)[C@H](CN(C)C(=O)Nc1c(C)noc1C)O2 | -11 | / | -6 | / | -3
O=C1CS/C(=N\c2ccccn2)N1C1CCCCC1 | / | 9 | / | 53* | /
CCOc1ccc(OCC)c(S(=O)(=O)NNC(=O)c2c(C)nc3ccccn23)c1 | 86* | 2 | 20 | -5 | 10
COc1ccccc1/C=C/C(=O)c1ccccc1 | -83 | -51 | -58 | 12 | -70
O=C1CCC(=O)N1CN(C(=O)c1ccco1)c1ccc(Cl)c(Cl)c1 | 6 | -13 | / | -4 | /
CCOc1ccc(-c2csc(/C(C#N)=C\c3ccc(O)c([N+](=O)[O-])c3)n2)cc1 | 20 | 71* | 10 | 104* | /
